Tests used:
[1] = target: Tumor necrosis factor receptor superfamily member 10B (Homo sapiens) (UniProt O14763); assay: caspase-8 TRAIL sensitization, hit retest, confirmation, cell-based, NB7+caspase-8, with/without TRAIL, luminescence panel (AID 651596); conditions: NB7 neuroblastoma + caspase-8, TRAIL sensitization, luminescence viability, with TRAIL, mean of runs, at 10 µM, stronger effect = higher value
[2] = as above; conditions: NB7 neuroblastoma + caspase-8, without TRAIL, luminescence viability, without TRAIL, mean of runs, at 10 µM

Tumor necrosis factor receptor superfamily member 10B (Homo sapiens), sequence (O14763 whole entry, looked up): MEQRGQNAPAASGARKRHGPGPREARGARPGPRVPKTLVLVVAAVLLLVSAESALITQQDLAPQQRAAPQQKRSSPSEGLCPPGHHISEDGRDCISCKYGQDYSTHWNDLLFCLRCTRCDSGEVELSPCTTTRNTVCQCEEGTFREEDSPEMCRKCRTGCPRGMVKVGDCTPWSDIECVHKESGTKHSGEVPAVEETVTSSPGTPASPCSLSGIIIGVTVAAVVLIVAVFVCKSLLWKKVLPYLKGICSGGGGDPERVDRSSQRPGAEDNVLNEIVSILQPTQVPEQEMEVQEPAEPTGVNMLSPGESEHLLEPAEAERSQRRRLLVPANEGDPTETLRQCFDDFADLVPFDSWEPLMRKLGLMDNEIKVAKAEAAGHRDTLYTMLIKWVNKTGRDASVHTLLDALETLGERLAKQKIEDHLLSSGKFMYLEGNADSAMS

Compound | activity [1] | activity [2]
Cc1ccc2nc(-c3ccc(NC(=O)COC(=O)c4ccco4)cc3)sc2c1 | 73.4% | 74.6%
S=C(Nc1ccc(Cl)cc1)c1nc2ccccc2[nH]1 | 60.6% | 65.9%
CCc1ccc(NC(=O)c2nc(S(=O)(=O)Cc3ccccc3)ncc2Cl)cc1 | 51.2% | 86.6%
O=C(Nc1ccc2c(c1)nc1n2CCSC1)c1ccco1 | 77.4% | 75.2%
Nc1c(-c2ccccc2)cnc2cc(-c3ccccc3)nn12 | 73% | 67.4%
COc1ccccc1NC(=O)Nc1ccc2c(c1)nc(C)n2C | 77% | 73.8%
COn1c(SC2CCCCC2)nc2ccccc2c1=O | 60.3% | 60.1%
COc1ccc(-c2ccc(NC(=O)c3ccco3)cc2)nn1 | 91% | 89.9%
Cc1cc(C)n(-c2ccc(C(=O)Nc3ccc(C)c(S(=O)(=O)N4CCOCC4)c3)cc2)n1 | 63.5% | 24.2%
COc1cccc(Cn2c(NCc3cccnc3)nc3c2c(=O)n(C)c(=O)n3C)c1 | 79.5% | 84.7%
Cc1ccc(C(=O)N/C(=C\c2ccc(-c3ccccc3[N+](=O)[O-])o2)C(=O)NCCCN(C)C)cc1 | 18.7% | 31.6%
Cc1ccc(N=Cc2c(C)[nH]n(-c3nc4ccccc4[nH]3)c2=O)cc1 | 88.6% | 88.8%
CCOc1ccc(N=Cc2c(C)[nH]n(-c3nc4ccccc4[nH]3)c2=O)cc1 | 87.4% | 86.2%
Cc1cc(C)c(C#N)c(SCc2nc3ccccc3c(=O)[nH]2)n1 | 82.8% | 82.5%
Nc1ccccc1C#CC(=O)c1ccccc1 | 33.9% | 94.2%
Cc1ccc(/C=C/C2=NN(C)C(=O)CC2)cc1 | 46.6% | 40.1%

— PubChem BioAssay
